For one sequence, binding signal results are on record in paper PMC7862700, “An all-to-all approach to the identification of sequence-specific readers for epigenetic DNA modifications on cytosine”.

What all share (experiment): DAPPL (digital affinity profiling via proximity ligation, sequencing); 10 mM Tris-HCl pH 7.5, 50 mM NaCl, 1 mM DTT, 4% glycerol, room temperature, 30 min; GST-TFs on glutathione beads, 16-mer random dsDNA library, 0.1% formaldehyde crosslink after washing; high values mean tight binding
One assay has as its target T1, FEV (Homo sapiens, UniProt Q99581 1-238).
T1 sequence: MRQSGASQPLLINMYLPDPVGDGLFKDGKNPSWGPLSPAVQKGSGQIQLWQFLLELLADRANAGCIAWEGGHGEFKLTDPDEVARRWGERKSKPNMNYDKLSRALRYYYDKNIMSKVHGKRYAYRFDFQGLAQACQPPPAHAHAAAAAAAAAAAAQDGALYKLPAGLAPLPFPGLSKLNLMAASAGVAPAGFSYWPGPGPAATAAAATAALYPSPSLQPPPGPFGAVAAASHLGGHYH
The following applies: protein: recombinant; tags: N-terminal GST; dsDNA, one strand shown. In outline: (§1)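 Pools of DNA-barcoded human transcription factors, expressed in yeast as GST fusions on glutathione beads and combined with a tag-only sample, were incubated with 200 nmole of a 16-mer random double-stranded DNA library. Incubation took 30 min at room temperature in Tris/NaCl/DTT/glycerol buffer and was followed by washing, 0.1% formaldehyde crosslinking, proximity ligation (BsaI/T4 ligase, 1 h, 37 °C), PCR amplification and sequencing on an Illumina NextSeq500. Binding signal is the ratio of a hexamer's read frequency for a factor to its frequency for the tag-only sample.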

The target in a further assay is ETV5 (Homo sapiens, UniProt P41161 1-510). The conditions noted are these: protein: recombinant; tags: N-terminal GST; dsDNA, one strand shown. In outline:
as §1

A further assay deals with HSF1 (Homo sapiens, UniProt Q00613 1-529). The conditions noted are these: protein: recombinant; tags: N-terminal GST; chain copies: 3; dsDNA, one strand shown. In outline:
as §1

For the next assay, the target named is T2, SPIC (Homo sapiens, UniProt Q8N5J4 1-248).
T2 sequence: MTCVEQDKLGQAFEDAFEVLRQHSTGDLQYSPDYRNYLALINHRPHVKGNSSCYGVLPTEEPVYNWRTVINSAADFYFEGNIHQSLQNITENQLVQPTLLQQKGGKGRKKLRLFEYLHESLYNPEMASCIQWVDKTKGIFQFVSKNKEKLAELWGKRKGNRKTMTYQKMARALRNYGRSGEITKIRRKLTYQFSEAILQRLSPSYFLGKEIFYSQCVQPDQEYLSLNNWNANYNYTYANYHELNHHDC
The following applies: protein: recombinant; tags: N-terminal GST; dsDNA, one strand shown. In outline: as §1

A further assay has as its target ELF4 (Homo sapiens, UniProt Q99607 1-663). The following applies: protein: recombinant; tags: N-terminal GST; dsDNA, one strand shown. In outline: as §1
A further assay addresses T3, ELK4 (Homo sapiens, UniProt P28324-2 1-405).
T3 sequence: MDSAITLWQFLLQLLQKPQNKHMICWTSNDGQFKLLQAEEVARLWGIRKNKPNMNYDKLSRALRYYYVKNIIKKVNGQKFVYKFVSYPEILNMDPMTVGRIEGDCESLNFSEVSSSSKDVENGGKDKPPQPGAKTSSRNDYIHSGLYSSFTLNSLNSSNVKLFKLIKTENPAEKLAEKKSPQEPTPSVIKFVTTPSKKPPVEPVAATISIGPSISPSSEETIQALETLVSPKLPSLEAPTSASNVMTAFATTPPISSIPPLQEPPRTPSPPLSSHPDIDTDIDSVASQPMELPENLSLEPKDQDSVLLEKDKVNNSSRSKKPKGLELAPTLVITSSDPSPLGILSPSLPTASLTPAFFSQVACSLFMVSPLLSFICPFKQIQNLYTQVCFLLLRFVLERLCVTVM
The conditions noted are these: protein: recombinant; tags: N-terminal GST; dsDNA, one strand shown. In outline:
as §1

The target of the next assay is T4, ETV2 (Homo sapiens, UniProt O00321 1-342).
T4 sequence: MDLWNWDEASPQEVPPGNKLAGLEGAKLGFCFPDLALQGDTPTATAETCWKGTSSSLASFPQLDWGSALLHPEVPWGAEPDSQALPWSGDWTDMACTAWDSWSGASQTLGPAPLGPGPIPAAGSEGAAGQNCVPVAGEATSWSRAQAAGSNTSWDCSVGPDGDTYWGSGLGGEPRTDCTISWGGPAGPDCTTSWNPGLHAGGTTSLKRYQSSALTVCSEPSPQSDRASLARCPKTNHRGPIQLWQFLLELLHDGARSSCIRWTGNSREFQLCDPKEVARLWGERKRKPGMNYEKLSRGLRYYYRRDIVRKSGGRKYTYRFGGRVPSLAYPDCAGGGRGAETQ
The following applies: protein: recombinant; tags: N-terminal GST; dsDNA, one strand shown. In outline: as §1

The next assay concerns the target T5, ELF3 (Homo sapiens, UniProt P78545 1-371).
T5 sequence: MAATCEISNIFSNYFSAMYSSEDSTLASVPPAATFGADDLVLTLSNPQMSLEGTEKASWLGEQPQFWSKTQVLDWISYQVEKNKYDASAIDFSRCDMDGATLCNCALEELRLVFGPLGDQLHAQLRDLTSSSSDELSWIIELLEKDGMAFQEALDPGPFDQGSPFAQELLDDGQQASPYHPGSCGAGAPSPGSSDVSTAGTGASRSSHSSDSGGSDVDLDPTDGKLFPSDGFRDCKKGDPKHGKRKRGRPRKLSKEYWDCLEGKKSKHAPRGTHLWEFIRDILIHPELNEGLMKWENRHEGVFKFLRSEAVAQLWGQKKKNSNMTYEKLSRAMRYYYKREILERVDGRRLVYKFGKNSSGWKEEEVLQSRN
The conditions noted are these: protein: recombinant; tags: N-terminal GST; dsDNA, one strand shown. In outline:
as §1

The next assay concerns the target CRX (Homo sapiens, UniProt O43186 1-299). The conditions noted are these: protein: recombinant; tags: N-terminal GST; dsDNA, one strand shown. In outline: as §1
The target of a further assay is ETV1 (Homo sapiens, UniProt P50549 1-477). The following applies: protein: recombinant; tags: N-terminal GST; dsDNA, one strand shown. In outline: as §1
Sequence of ETV1 (P50549 whole entry): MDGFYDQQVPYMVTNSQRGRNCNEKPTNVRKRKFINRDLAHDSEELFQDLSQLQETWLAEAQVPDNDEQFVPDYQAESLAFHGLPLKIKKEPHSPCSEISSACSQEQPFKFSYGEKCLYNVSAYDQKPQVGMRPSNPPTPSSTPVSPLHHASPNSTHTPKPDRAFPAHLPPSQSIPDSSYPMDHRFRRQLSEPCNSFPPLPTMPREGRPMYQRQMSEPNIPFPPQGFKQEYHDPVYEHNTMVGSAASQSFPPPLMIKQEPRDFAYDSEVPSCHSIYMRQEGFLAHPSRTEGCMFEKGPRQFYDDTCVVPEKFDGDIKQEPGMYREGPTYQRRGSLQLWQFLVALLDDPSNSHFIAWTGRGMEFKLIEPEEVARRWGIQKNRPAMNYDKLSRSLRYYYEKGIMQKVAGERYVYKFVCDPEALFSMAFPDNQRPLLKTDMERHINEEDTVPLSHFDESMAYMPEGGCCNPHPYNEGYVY
A further assay concerns the target T6, ERF (Homo sapiens, UniProt P50548 1-548).
T6 sequence: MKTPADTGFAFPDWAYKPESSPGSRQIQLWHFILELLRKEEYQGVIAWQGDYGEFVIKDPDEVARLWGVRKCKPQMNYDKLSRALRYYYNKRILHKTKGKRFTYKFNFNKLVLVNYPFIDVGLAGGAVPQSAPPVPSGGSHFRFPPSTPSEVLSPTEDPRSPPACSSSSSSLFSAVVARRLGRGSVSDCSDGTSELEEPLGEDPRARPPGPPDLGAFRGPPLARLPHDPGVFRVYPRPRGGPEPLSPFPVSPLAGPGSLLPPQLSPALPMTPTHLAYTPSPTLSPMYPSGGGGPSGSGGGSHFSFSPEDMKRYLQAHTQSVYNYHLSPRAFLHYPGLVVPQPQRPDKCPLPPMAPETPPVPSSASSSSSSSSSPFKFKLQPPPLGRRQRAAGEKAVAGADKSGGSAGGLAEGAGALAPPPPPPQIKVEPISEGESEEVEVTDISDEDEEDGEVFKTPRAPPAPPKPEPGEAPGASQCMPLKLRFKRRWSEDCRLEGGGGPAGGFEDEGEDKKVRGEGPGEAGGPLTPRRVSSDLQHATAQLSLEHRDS
The following applies: protein: recombinant; tags: N-terminal GST; dsDNA, one strand shown. In outline: as §1

For the next assay, the target named is T7, ETV3L (Homo sapiens, UniProt Q6ZN32 1-361).
T7 sequence: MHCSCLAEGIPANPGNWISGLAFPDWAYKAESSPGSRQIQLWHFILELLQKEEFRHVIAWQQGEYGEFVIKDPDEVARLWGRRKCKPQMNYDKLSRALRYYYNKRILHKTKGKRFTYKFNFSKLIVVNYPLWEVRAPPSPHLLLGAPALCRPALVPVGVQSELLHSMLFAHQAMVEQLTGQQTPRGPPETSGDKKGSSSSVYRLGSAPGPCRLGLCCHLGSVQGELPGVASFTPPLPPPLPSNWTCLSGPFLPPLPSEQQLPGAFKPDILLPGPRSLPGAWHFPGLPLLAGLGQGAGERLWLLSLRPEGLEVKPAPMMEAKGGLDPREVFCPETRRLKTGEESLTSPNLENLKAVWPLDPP
The conditions noted are these: protein: recombinant; tags: N-terminal GST; dsDNA, one strand shown. In outline:
as §1

The target in another assay is T8, ETS2 (Homo sapiens, UniProt P15036 1-469).
T8 sequence: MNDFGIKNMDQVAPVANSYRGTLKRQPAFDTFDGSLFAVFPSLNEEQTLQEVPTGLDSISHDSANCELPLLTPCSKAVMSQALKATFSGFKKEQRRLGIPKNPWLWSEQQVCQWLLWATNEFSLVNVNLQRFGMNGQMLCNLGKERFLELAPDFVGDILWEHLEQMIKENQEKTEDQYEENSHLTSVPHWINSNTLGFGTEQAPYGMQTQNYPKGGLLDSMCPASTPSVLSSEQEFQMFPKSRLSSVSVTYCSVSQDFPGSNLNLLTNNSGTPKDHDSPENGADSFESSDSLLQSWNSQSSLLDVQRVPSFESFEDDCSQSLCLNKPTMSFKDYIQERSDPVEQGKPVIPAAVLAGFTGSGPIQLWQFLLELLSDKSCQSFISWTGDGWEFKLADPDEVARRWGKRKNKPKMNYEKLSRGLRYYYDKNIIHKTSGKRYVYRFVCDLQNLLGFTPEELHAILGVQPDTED
The conditions noted are these: protein: recombinant; tags: N-terminal GST; dsDNA, one strand shown. In outline: as §1

The next assay has as its target T9, SPDEF (Homo sapiens, UniProt O95238 1-335).
T9 sequence: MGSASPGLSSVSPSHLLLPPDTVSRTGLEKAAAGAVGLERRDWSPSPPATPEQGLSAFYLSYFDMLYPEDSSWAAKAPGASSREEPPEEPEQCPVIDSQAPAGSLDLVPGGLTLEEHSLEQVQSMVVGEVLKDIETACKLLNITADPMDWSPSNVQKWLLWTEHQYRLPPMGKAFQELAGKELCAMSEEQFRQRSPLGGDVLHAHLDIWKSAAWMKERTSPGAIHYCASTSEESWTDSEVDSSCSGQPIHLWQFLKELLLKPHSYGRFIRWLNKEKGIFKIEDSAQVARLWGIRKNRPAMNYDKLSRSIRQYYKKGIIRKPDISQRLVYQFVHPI
The following applies: protein: recombinant; tags: N-terminal GST; dsDNA, one strand shown. In outline: as §1

Another assay deals with T10, ETV7 (Homo sapiens, UniProt Q9Y603 1-341).
T10 sequence: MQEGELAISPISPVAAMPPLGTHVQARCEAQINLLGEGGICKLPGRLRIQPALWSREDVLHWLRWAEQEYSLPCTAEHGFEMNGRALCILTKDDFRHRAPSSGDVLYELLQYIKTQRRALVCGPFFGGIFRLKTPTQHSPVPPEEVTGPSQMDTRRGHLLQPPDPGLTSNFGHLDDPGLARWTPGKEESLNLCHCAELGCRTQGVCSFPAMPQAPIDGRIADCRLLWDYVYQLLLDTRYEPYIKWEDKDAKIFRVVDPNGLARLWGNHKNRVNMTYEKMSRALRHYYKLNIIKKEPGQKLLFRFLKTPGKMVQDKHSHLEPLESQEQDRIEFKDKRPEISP
The following applies: protein: recombinant; tags: N-terminal GST; dsDNA, one strand shown. In outline:
as §1

The target of another assay is T11, ELF5 (Homo sapiens, UniProt Q9UKW6-2 1-255).
T11 sequence: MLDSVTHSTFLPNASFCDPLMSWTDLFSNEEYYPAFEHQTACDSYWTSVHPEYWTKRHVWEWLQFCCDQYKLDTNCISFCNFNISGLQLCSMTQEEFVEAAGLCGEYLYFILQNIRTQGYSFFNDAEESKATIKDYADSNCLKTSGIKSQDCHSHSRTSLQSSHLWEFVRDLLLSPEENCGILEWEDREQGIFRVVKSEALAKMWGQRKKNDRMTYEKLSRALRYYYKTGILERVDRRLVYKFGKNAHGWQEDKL
The following applies: protein: recombinant; tags: N-terminal GST; dsDNA, one strand shown. In outline: as §1

The next assay has as its target T12, ETV3 (Homo sapiens, UniProt P41162-2 1-143).
T12 sequence: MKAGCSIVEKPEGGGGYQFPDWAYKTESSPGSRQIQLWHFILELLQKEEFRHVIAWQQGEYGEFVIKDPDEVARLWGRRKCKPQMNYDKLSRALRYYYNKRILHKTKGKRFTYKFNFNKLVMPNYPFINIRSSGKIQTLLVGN
The following applies: protein: recombinant; tags: N-terminal GST; dsDNA, one strand shown. In outline: as §1

A further assay addresses ETV6 (Homo sapiens, UniProt P41212 1-452). The conditions noted are these: protein: recombinant; tags: N-terminal GST; dsDNA, one strand shown. In outline:
as §1

Sequence of HSF1 (Q00613 whole entry): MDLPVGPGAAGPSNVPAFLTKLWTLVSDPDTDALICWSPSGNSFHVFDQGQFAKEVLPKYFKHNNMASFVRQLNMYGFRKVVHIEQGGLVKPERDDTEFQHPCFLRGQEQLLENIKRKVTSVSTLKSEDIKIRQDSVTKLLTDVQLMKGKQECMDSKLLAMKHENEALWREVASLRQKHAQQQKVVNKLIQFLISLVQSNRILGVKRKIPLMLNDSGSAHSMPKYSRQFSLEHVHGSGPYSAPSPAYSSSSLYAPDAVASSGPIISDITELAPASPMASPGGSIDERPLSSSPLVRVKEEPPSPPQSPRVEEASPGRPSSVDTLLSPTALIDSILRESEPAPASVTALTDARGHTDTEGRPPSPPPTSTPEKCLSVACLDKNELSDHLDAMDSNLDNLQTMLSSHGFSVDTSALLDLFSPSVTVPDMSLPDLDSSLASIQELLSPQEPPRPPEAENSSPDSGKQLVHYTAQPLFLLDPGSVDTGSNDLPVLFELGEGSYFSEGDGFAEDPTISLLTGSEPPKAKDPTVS
Sequence of ETV6 (P41212 whole entry): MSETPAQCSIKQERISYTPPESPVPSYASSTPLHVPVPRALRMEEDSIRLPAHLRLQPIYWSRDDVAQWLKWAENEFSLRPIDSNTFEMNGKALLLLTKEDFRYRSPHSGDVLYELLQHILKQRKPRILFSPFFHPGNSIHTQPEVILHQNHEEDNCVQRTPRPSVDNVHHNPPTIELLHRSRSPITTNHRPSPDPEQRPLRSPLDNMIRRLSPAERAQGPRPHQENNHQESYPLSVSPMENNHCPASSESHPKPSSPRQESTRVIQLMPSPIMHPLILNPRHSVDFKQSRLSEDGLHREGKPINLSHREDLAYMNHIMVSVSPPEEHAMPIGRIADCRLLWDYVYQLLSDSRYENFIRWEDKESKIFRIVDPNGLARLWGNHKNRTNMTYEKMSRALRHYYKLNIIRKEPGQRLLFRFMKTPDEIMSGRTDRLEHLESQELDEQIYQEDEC
Sequence of ELF4 (Q99607 whole entry): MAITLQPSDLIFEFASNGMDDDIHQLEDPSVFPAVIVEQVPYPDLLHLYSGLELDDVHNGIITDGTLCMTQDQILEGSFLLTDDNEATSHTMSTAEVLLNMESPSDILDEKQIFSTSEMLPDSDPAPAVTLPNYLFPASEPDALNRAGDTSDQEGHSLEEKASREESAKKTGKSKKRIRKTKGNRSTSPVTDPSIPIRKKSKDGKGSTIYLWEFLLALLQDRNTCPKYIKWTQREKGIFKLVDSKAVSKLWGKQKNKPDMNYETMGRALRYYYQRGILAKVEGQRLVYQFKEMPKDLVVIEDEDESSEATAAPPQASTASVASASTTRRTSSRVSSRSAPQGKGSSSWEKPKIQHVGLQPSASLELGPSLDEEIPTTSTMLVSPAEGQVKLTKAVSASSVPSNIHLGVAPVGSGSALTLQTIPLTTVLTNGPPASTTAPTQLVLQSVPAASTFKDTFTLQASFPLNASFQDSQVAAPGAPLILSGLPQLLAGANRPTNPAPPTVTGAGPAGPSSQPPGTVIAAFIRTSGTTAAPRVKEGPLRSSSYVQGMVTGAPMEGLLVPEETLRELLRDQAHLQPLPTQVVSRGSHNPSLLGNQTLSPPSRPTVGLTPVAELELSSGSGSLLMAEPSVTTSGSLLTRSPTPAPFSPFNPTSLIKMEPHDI
Sequence of ETV5 (P41161 whole entry): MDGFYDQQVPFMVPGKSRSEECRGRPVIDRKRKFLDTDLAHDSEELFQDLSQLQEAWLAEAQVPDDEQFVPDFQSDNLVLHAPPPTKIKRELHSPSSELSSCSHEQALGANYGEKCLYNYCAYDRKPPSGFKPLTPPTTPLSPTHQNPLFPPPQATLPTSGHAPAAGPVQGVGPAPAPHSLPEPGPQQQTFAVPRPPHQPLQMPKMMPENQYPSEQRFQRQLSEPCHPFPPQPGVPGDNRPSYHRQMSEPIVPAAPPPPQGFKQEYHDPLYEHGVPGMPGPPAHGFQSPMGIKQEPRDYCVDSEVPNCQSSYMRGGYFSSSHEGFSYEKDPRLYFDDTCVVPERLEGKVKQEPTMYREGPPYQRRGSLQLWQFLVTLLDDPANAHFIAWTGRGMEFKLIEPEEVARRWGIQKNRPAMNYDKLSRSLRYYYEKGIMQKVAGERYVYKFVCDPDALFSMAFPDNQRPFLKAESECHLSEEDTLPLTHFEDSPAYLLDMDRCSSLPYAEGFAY
Sequence of CRX (O43186 whole entry): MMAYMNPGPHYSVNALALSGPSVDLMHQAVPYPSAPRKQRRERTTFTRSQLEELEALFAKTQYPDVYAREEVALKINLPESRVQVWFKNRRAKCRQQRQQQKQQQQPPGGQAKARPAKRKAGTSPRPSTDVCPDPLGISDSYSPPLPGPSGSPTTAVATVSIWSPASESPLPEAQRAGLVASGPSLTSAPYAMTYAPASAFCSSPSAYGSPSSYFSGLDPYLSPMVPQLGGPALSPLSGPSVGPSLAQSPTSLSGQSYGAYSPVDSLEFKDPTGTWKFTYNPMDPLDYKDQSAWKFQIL

For TACACC, the binding signal is 1.2 fold enrichment (6-mer frequency, TF over GST control) with FEV; 1.15 fold enrichment (6-mer frequency, TF over GST control) with ETV5; 1.03 fold enrichment (6-mer frequency, TF over GST control) with HSF1; 1.3 fold enrichment (6-mer frequency, TF over GST control) with SPIC; 1.22 fold enrichment (6-mer frequency, TF over GST control) with ELF4; 1.16 fold enrichment (6-mer frequency, TF over GST control) in the assay with ELK4. Moreover, the binding signal was 1.19 fold enrichment (6-mer frequency, TF over GST control) in the assay with ETV2; 1.11 fold enrichment (6-mer frequency, TF over GST control) in the assay with ELF3; 1.06 fold enrichment (6-mer frequency, TF over GST control) in the assay with CRX; 1.25 fold enrichment (6-mer frequency, TF over GST control) in the assay with ETV1; 1.21 fold enrichment (6-mer frequency, TF over GST control) with ERF; 1.17 fold enrichment (6-mer frequency, TF over GST control) with ETV3L. Further, the binding signal is 1.1 fold enrichment (6-mer frequency, TF over GST control) in the assay with ETS2; 1.24 fold enrichment (6-mer frequency, TF over GST control) in the assay with SPDEF; 1.13 fold enrichment (6-mer frequency, TF over GST control) with ETV7; 1.18 fold enrichment (6-mer frequency, TF over GST control) with ELF5; 1.18 fold enrichment (6-mer frequency, TF over GST control) with ETV3; 1.15 fold enrichment (6-mer frequency, TF over GST control) in the assay with ETV6.
